Results filed as inconclusive are left out. The source made the active and inactive calls. Unless noted, calls follow the shape of the dose curve; as a rule, active = well fitted curve in the direction sought with a large enough effect in the repeat runs; inconclusive = weak or mixed curves; inactive = no such curve, though single readings can be large; an effect the other way counts as inactive or inconclusive.
How the values were obtained:
[1] = qHTS assay to identify small molecule agonists of the hypoxia (HIF-1) signaling pathway - cell viability counter screen (AID 1224844; calls by dose curve; also: nearly all actives have a fitted effect of over 50% in size)
How it was run: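 HRE-bla ME-180; 0.5% dFBS; cpd 17 h, 37C, 5% CO2; CellTiter-Glo lum., 30 min RT, post-FRET read, same wells.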

[2] = qHTS assay to identify small molecule agonists of H2AX (AID 1224845; active = well fitted activation curve with a large enough effect in the signal ratio in the repeat runs, not every such curve was filed as active; the % refers to the signal ratio)
How it was run: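 Wild-type CHO-K1 cells, plated overnight, exposed 3hr at 37C to 15 concentrations (0.76% DMSO final). Lysed, then HTRF anti-pH2AX (S139) cryptate and anti-H2AX-d2 antibodies, 24 hr room temperature; 665/620 nm emission read.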

[3] = qHTS assay to identify small molecule agonists of the hypoxia (HIF-1) signaling pathway (AID 1224846; active = well fitted activation curve with a large enough effect in the signal ratio in the repeat runs, not every such curve was filed as active; the % refers to the signal ratio)
How it was run: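 Reporter induction in HRE-bla ME-180 cells is taken as agonism: cells sit 5 hrs after plating, receive compounds or DMSO only, incubate 17 hrs at 37C under 5% CO2, and are loaded with CCF4-AM for beta-lactamase FRET measurement.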

[4] = qHTS assay to identify small molecule agonists of H2AX - cell viability counter screen (AID 1224847; calls by dose curve; also: top concentration of the series differs between compounds; nearly all actives have a fitted effect of over 30% in size)
How it was run: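 Viability of CHO-K1 (wild type) cells after 3 hr compound exposure was measured by CellTiter-Glo luminescence.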

[5] = qHTS assay to identify small molecule antagonists of the estrogen related receptor (ERR) signaling pathway from Tox21 library (AID 1224848); also: nearly all actives have a fitted effect of over 50% in size; also: potency is read from the fitted curve at half-maximal effect
How it was run: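 Compounds dissolved in DMSO are pin-transferred onto ERR reporter cells (2,000 per well) that have settled for 6 h at 37 C. Plates then incubate 18 h at 37 C before ONE-Glo luciferase reagent and a luminescence read 30 min later.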

[6] = qHTS assay to identify small molecule agonists of the estrogen related receptor (ERR) signaling pathway from Tox21 library (AID 1224849; calls by dose curve; also: nearly all actives have a fitted effect of over 15% in size); conditions: ERR reporter cell line, ONE-Glo luciferase, 18 h; at 92.4 µM (top of the series) unless noted
How it was run: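 Tox21 compounds tested for ERR agonism in an NTP reporter cell line: 18 h treatment at 37 C, then ONE-Glo luminescence.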

[7] = qHTS RealTime-Glo MT Cell Viability Assay in HepG2 cells - 24 hour (AID 1224867); also: nearly all actives have a fitted effect of over 50% in size; also: potency is read from the fitted curve at half-maximal effect
How it was run: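 Cell number in HepG2 cultures estimated from NanoLuc luminescence generated by metabolic reduction of a prosubstrate by living cells. The homogeneous, nonlytic format allowed repeated reads at 0, 8, 16, 24, 32 and 40 h of compound exposure.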

[8] = qHTS RealTime-Glo MT Cell Viability Assay in HEK293 cells - 32 hour (AID 1224868); also: nearly all actives have a fitted effect of over 50% in size; also: potency is read from the fitted curve at half-maximal effect
How it was run: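 Homogeneous bioluminescent viability format in HEK293 cells (600 cells/well). Following 5 h at 37 C/5% CO2, 23 nL compound was pintooled; the signal was measured repeatedly during 40 h incubation.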

[9] = target: Thyrotropin receptor (Homo sapiens) (UniProt P16473); assay: qHTS assay to identify small molecule agonists of the thyroid stimulating hormone receptor (TSHR) signaling pathway (AID 1224843; calls by dose curve; also: nearly all actives have a fitted effect of over 45% in size)
Sequence of Thyrotropin receptor (Homo sapiens) (P16473 whole entry, looked up): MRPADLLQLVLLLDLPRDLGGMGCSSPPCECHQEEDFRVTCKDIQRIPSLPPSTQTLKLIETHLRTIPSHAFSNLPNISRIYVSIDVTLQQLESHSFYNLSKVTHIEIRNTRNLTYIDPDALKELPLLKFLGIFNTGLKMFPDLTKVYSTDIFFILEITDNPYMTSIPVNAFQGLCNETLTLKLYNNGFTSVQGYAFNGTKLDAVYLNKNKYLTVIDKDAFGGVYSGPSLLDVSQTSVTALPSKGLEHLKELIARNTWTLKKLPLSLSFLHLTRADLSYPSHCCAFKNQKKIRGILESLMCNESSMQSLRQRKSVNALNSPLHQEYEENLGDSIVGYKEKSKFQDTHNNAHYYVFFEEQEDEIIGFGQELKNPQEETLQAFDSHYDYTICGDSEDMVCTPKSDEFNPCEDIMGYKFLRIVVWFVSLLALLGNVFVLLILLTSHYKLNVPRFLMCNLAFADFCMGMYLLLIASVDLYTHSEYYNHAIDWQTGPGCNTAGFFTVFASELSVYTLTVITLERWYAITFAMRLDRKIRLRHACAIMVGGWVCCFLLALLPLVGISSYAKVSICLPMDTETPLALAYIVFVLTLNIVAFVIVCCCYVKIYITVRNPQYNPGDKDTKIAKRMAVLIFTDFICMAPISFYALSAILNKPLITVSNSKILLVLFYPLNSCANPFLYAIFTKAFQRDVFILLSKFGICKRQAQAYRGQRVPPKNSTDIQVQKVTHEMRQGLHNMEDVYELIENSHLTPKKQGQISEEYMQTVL
How it was run: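 HEK293/TSHR, 800 cells/well; cpd 30 min RT; add cAMP-d2 + anti-cAMP-cryptate, 1 h RT; fluorescence read on plate reader. 15-pt titration, n=3.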

[10] = A CellTox Green Cytotoxicity Assay to monitor cytotoxicity in HEK293 cells - 0 hour (AID 1224869); also: nearly all actives have a fitted effect of over 50% in size
How it was run: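 Tox21 screen in HEK293: membrane-impermeant cyanine dye fluoresces on binding dead-cell DNA; compound pinned 5 h post-seeding, plates held at 37 C, signal read repeatedly through 40 h.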
% is scaled to controls: 0 for no effect and ±100 for the full control effect.

Cc1cc2c(s1)Nc1ccccc1N=C2N1CCN(C)CC1
inactive: Potency [1] | Potency [2] | outcome [3] | Potency [4] | Potency [5] | activity change, positive = activation [6] -1.9% [at 42.5 µM] | Potency [7] | Potency [8]

CC1CN(c2ccccc2)NC1=O (configuration not stated)
inactive: Potency [9] | Potency [1] | outcome [3] | Potency [4] | Potency [7] | Potency [8] | Potency [10]

CCCOc1ccc2c(c1)CC[C@@H]1[C@@H]2CC[C@]2(C)C(OC)CC[C@@H]12 (some centres not stated)
inactive: Potency [9] | Potency [1] | Potency [2] | Potency [5] | Potency [7] | Potency [8] | Potency [10]

CC(=O)Oc1cc(C(C)C)c(OCCN(C)C)cc1C
inactive: Potency [9] | Potency [1] | Potency [2] | Potency [4] | Potency [10]

CCCCCCCCOC(=O)CCCCCCCCC(=O)OCCCCCCCC
inactive: Potency [1] | Potency [2] | outcome [3] | Potency [4] | Potency [5] | activity change, positive = activation [6] 3.45% | Potency [7] | Potency [8] | Potency [10]

COc1ccccc1OCC(O)COC(N)=O (configuration not stated)
inactive: Potency [9] | Potency [1] | Potency [2] | Potency [5] | Potency [7] | Potency [8] | Potency [10]

CN(CCCN1c2ccccc2CCc2ccccc21)CC(=O)c1ccc(Cl)cc1
inactive: Potency [9] | Potency [2] | outcome [3] | Potency [7] | Potency [8] | Potency [10]

Cc1ccccc1C(=O)Nc1ccc(C(=O)N2CCCC(O)c3cc(Cl)ccc32)c(C)c1 (configuration not stated)
inactive: Potency [1] | Potency [2] | outcome [3] | Potency [4] | activity change, positive = activation [6] -27% [at 42.5 µM] | Potency [7] | Potency [10]

CCCCCCCCc1ccc(S(=O)(=O)O)cc1
inactive: Potency [9] | Potency [2] | Potency [4] | Potency [7] | Potency [8] | Potency [10]

CN1CCN(c2c(F)cc3c(=O)c(C(=O)O)cn4c3c2SCC4)CC1
inactive: Potency [9] | Potency [1] | outcome [3] | Potency [4] | Potency [7] | Potency [8] | Potency [10]

CC1(C)C(=O)N(Cl)C(=O)N1Br
inactive: Potency [1] | Potency [2] | outcome [3] | Potency [4] | Potency [7] | Potency [8]

CCOC(=O)C1CC(=O)C(=C(O)C2CC2)C(=O)C1 (configuration not stated)
inactive: Potency [1] | Potency [2] | outcome [3] | Potency [4] | Potency [5] | activity change, positive = activation [6] 6.54% | Potency [7] | Potency [8] | Potency [10]

Nc1cccc(S(=O)(=O)O)c1
inactive: Potency [9] | Potency [2] | outcome [3] | Potency [4] | Potency [8] | Potency [10]

COc1ccccc1N1CCN(CCCNc2cc(=O)n(C)c(=O)n2C)CC1
inactive: Potency [9] | Potency [1] | Potency [2] | Potency [5] | Potency [7] | Potency [8] | Potency [10]

CCNCCO
inactive: Potency [9] | Potency [1] | outcome [3] | Potency [7] | Potency [8]

CN(C)CC[C@@H](c1ccc(Cl)cc1)c1ccccn1
inactive: Potency [9] | Potency [1] | Potency [2] | Potency [4] | Potency [7] | Potency [10]

CCCCOc1cc(C(=O)NCCN(CC)CC)c2ccccc2n1
inactive: Potency [9] | Potency [1] | Potency [2] | Potency [10]
active: Potency [8] 21.3 µM

O=[N+]([O-])c1nccn1CO[C@@H](CO)[C@H](O)CO
inactive: Potency [1] | Potency [2] | outcome [3] | Potency [4] | Potency [5] | activity change, positive = activation [6] 7.4% [at 42.5 µM] | Potency [7] | Potency [8] | Potency [10]

CN1CCN(C2=Nc3cc(F)ccc3Cc3ccccc32)CC1
inactive: Potency [1] | Potency [2] | outcome [3] | Potency [4] | Potency [5] | activity change, positive = activation [6] 0.425% [at 42.5 µM] | Potency [7] | Potency [10]

CNCCC(Oc1ccccc1OC)c1ccccc1 (configuration not stated)
inactive: Potency [9] | Potency [1] | Potency [2] | Potency [5] | activity change, positive = activation [6] -5.63% [at 42.5 µM] | Potency [7] | Potency [8] | Potency [10]

CCOC(=O)CS
inactive: Potency [9] | Potency [2] | outcome [3] | Potency [4] | Potency [7] | Potency [8]

Cn1cnc2c(F)c(Nc3ccc(Br)cc3Cl)c(C(=O)NOCCO)cc21
inactive: Potency [1] | Potency [2] | outcome [3] | Potency [4] | Potency [5] | Potency [8]

ICCc1ccccc1
inactive: Potency [9] | Potency [4] | Potency [8] | Potency [10]
active: Potency [7] 19.1 µM

CCCCNC(=S)NCCCC
active: Potency [5] 68.6 µM
inactive: Potency [9] | Potency [2] | outcome [3] | activity change, positive = activation [6] -66.6% | Potency [7] | Potency [8]

CCc1cc(Cl)c(OC)c(C(=O)NC[C@@H]2CCCN2CC)c1O
inactive: Potency [1] | Potency [2] | outcome [3] | Potency [4] | Potency [5] | activity change, positive = activation [6] 1.1% [at 42.5 µM] | Potency [7] | Potency [8] | Potency [10]

O=C(O)[C@@H](O)[C@H](O)[C@H](O)[C@@H](O)C(=O)O
inactive: Potency [1] | Potency [2] | outcome [3] | Potency [4] | Potency [5] | activity change, positive = activation [6] 4.4% [at 42.5 µM] | Potency [8] | Potency [10]

CC1=C2[C@H](/C=C(\C)C(=O)O)CC[C@@H](C)[C@H]2CC1
inactive: Potency [9] | Potency [2] | outcome [3] | Potency [4] | activity change, positive = activation [6] -46% | Potency [10]
active: Potency [5] 56.5 µM

O=C(O[C@@H](C(=O)O)[C@@H](OC(=O)c1ccccc1)C(=O)O)c1ccccc1
inactive: Potency [1] | Potency [2] | outcome [3] | Potency [4] | Potency [5] | activity change, positive = activation [6] -13.3% | Potency [7] | Potency [8] | Potency [10]

CCCCCCn1c(=O)c2c(ncn2C)n(C)c1=O
inactive: Potency [1] | Potency [2] | outcome [3] | Potency [4] | Potency [5] | Potency [7] | Potency [8] | Potency [10]

O=C1CCCc2ccccc21
inactive: Potency [1] | Potency [2] | outcome [3] | Potency [4] | Potency [5] | Potency [7] | Potency [8] | Potency [10]

O=CCCc1ccccc1
inactive: Potency [1] | Potency [2] | outcome [3] | Potency [4] | activity change, positive = activation [6] 7.2% | Potency [7] | Potency [10]

COc1cc2c(cc1N)oc1ccccc12
inactive: Potency [9] | outcome [3] | Potency [4] | Potency [5] | Potency [7] | Potency [10]

CC1=NN(c2cc(Cl)c(S(=O)(=O)O)cc2Cl)C(=O)C1N=Nc1ccc(S(=O)(=O)O)cc1 (configuration not stated)
inactive: Potency [9] | Potency [1] | outcome [3] | Potency [4] | Potency [7] | Potency [8] | Potency [10]

OCC(CBr)(CBr)CBr
inactive: Potency [9] | Potency [1] | outcome [3] | Potency [4] | Potency [7] | Potency [10]

Reference: PubChem BioAssay (Tox21)
